Values joined by “and” are separate entries in the source; they are usually repeats but may differ in a detail not shown here. Equal values may be shown once.
Key:
[1] = biological target: T1, Tyrosine-protein kinase ITK/TSK (Homo sapiens) (UniProt Q08881); conditions: at 1 µM;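 note: values are mean percent inhibition of ITK from the GSK PKIS screen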
T1 sequence (whole entry): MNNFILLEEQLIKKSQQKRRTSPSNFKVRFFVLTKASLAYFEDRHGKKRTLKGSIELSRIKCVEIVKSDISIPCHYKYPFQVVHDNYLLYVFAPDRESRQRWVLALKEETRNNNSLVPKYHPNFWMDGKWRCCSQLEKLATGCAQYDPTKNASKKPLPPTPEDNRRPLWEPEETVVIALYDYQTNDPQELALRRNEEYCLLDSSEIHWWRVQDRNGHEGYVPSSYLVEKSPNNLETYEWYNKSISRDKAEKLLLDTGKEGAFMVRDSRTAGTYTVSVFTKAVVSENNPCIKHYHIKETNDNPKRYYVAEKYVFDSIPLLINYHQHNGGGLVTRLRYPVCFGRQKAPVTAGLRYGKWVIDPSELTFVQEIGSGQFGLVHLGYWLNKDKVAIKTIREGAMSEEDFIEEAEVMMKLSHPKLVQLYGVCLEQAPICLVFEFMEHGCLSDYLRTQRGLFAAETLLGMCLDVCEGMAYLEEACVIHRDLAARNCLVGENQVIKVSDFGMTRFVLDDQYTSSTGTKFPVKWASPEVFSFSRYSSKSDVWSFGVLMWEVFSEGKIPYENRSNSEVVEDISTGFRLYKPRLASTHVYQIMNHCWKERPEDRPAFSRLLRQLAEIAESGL

[2] = biological target: Tyrosine-protein kinase JAK1 (Homo sapiens) (UniProt P23458); conditions: at 0.1 µM
[3] = biological target: Tyrosine-protein kinase JAK1 (Homo sapiens) (UniProt P23458); conditions: at 1 µM
[4] = biological target: Tyrosine-protein kinase JAK2 (Homo sapiens) (UniProt O60674); conditions: at 0.1 µM
[5] = biological target: Tyrosine-protein kinase JAK2 (Homo sapiens) (UniProt O60674); conditions: at 1 µM
[6] = biological target: T2, Tyrosine-protein kinase JAK3 (Homo sapiens) (UniProt P52333); conditions: at 0.1 µM
T2 sequence (whole entry): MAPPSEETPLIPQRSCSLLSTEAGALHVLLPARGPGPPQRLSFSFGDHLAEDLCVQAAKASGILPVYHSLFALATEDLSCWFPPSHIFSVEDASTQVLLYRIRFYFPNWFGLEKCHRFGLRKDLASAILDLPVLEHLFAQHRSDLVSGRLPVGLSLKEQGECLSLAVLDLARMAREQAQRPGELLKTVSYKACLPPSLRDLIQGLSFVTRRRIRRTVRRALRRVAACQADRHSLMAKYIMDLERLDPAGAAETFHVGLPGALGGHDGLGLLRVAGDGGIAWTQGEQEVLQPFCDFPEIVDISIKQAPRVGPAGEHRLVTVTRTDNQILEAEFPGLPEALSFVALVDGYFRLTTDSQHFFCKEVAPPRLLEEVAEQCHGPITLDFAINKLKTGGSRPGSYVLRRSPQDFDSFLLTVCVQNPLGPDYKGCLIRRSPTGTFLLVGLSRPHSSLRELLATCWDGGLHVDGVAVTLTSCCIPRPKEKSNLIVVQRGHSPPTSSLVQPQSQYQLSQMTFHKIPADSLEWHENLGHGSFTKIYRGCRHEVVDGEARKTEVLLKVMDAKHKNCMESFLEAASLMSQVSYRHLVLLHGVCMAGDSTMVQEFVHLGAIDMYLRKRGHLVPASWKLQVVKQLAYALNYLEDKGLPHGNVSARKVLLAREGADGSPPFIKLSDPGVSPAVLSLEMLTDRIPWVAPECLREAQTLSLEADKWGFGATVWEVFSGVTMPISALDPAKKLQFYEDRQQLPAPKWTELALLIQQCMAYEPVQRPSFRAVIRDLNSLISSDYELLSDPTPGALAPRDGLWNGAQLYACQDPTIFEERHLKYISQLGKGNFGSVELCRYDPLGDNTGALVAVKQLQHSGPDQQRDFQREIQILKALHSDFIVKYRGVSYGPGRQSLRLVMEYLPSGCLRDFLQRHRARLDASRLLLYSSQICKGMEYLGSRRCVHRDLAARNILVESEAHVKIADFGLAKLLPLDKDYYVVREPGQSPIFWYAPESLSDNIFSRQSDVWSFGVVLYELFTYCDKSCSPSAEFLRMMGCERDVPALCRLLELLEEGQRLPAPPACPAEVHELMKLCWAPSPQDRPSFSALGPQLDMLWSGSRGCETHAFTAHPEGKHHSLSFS

[7] = biological target: T2, Tyrosine-protein kinase JAK3 (Homo sapiens); conditions: at 1 µM
[8] = biological target: Vascular endothelial growth factor receptor 2 (Homo sapiens) (UniProt P35968); conditions: at 0.1 µM
[9] = biological target: Vascular endothelial growth factor receptor 2 (Homo sapiens) (UniProt P35968); conditions: at 1 µM
[10] = biological target: Mast/stem cell growth factor receptor Kit (Homo sapiens) (UniProt P10721); conditions: at 0.1 µM
[11] = biological target: Mast/stem cell growth factor receptor Kit (Homo sapiens) (UniProt P10721); conditions: at 1 µM
[12] = system: Mast/stem cell growth factor receptor Kit (Homo sapiens), P10721 [D816V]; conditions: at 0.1 µM
[13] = system: Mast/stem cell growth factor receptor Kit (Homo sapiens), P10721 [D816V]; conditions: at 1 µM
[14] = system: Mast/stem cell growth factor receptor Kit (Homo sapiens), P10721 [T670I]; conditions: at 0.1 µM
[15] = system: Mast/stem cell growth factor receptor Kit (Homo sapiens), P10721 [T670I]; conditions: at 1 µM
[16] = system: Mast/stem cell growth factor receptor Kit (Homo sapiens), P10721 [V560G]; conditions: at 0.1 µM
[17] = system: Mast/stem cell growth factor receptor Kit (Homo sapiens), P10721 [V560G]; conditions: at 1 µM
[18] = biological target: Tyrosine-protein kinase Lck (Homo sapiens) (UniProt P06239); conditions: at 0.1 µM
[19] = biological target: Tyrosine-protein kinase Lck (Homo sapiens) (UniProt P06239); conditions: at 1 µM
[20] = biological target: Leukocyte tyrosine kinase receptor (Homo sapiens) (UniProt P29376); conditions: at 0.1 µM

Chain of Tyrosine-protein kinase JAK1 (Homo sapiens) (P23458 whole entry): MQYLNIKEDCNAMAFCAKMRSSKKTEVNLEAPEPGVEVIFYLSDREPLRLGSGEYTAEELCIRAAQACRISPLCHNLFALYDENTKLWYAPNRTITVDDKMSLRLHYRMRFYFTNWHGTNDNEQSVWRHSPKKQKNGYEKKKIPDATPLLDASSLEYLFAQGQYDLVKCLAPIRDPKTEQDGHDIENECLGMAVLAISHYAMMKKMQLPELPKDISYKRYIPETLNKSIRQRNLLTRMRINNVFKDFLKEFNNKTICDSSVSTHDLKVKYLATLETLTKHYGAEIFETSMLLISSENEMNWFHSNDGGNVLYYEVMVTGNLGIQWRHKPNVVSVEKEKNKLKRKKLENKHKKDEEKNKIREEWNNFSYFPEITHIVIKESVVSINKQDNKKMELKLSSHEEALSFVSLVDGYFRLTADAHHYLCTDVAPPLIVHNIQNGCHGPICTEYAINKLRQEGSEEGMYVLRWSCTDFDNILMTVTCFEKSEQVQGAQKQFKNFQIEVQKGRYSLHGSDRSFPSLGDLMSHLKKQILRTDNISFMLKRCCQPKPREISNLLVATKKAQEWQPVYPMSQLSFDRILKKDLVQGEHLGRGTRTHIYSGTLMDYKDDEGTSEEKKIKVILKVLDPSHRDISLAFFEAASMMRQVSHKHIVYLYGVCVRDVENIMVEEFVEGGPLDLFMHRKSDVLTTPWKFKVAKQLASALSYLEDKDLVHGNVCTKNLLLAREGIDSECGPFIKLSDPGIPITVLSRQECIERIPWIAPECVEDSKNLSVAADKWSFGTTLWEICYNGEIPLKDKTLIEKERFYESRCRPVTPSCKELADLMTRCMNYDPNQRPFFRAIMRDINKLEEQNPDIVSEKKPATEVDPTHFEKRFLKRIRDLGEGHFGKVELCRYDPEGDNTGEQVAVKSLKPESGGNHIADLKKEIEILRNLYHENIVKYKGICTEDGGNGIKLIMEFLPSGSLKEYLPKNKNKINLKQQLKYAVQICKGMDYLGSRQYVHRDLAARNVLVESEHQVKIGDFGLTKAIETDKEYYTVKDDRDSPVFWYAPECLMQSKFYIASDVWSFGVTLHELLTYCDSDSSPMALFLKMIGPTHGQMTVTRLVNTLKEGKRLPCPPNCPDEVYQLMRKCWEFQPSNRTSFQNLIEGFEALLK
Chain of Tyrosine-protein kinase JAK2 (Homo sapiens) (O60674 whole entry): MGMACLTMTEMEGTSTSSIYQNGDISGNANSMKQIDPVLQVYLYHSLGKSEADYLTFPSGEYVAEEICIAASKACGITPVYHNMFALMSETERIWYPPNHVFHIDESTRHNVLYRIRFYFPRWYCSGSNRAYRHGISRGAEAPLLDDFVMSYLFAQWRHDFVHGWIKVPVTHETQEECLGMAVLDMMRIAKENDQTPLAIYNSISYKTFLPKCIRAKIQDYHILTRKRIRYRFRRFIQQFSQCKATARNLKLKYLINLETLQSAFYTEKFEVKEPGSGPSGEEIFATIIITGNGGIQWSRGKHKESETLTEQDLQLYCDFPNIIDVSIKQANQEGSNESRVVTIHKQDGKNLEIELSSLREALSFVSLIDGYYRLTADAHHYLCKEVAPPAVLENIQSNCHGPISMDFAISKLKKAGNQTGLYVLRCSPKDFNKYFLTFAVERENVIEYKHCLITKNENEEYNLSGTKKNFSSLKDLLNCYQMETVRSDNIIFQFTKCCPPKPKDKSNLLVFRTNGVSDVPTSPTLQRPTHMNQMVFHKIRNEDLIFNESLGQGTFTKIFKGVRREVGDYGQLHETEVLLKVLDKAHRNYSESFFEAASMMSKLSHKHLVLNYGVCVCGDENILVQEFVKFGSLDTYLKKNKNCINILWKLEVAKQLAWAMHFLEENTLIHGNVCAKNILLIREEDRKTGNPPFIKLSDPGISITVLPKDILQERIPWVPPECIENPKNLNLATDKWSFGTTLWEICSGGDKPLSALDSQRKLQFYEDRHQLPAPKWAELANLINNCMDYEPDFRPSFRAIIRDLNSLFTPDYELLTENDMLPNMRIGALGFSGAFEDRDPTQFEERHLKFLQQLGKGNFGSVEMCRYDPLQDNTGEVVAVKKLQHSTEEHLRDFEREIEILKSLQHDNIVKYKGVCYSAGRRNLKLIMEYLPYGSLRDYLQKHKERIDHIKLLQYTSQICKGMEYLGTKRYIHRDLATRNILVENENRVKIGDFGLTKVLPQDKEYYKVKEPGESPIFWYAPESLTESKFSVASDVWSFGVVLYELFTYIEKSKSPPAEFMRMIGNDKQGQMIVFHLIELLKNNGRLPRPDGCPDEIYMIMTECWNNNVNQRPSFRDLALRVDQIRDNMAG
Chain of Mast/stem cell growth factor receptor Kit (Homo sapiens), P10721 [D816V] (P10721 whole entry D816V): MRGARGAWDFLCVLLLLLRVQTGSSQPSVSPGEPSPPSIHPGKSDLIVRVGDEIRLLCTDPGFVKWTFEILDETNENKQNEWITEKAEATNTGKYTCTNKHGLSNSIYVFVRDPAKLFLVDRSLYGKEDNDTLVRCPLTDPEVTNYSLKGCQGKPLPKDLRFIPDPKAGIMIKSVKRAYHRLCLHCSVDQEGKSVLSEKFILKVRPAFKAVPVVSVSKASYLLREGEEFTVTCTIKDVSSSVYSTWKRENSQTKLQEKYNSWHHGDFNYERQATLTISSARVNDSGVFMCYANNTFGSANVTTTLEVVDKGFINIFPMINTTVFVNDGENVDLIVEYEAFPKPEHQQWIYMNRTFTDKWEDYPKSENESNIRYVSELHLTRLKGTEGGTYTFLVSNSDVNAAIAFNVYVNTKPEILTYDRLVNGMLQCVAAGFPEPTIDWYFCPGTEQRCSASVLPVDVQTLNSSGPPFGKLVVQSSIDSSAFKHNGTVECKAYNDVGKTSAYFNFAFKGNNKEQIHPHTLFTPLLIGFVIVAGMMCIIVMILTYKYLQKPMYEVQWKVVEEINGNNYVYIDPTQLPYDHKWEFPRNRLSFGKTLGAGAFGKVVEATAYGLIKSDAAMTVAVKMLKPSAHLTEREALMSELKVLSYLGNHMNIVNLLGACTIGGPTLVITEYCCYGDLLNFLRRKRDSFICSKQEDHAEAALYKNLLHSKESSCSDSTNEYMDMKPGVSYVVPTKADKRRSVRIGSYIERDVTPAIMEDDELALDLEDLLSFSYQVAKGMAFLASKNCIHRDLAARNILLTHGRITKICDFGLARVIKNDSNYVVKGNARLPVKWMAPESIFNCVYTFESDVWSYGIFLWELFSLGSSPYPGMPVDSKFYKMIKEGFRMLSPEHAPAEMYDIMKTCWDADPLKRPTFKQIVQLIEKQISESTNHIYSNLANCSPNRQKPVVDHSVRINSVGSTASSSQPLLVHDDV
Chain of Vascular endothelial growth factor receptor 2 (Homo sapiens) (P35968 whole entry): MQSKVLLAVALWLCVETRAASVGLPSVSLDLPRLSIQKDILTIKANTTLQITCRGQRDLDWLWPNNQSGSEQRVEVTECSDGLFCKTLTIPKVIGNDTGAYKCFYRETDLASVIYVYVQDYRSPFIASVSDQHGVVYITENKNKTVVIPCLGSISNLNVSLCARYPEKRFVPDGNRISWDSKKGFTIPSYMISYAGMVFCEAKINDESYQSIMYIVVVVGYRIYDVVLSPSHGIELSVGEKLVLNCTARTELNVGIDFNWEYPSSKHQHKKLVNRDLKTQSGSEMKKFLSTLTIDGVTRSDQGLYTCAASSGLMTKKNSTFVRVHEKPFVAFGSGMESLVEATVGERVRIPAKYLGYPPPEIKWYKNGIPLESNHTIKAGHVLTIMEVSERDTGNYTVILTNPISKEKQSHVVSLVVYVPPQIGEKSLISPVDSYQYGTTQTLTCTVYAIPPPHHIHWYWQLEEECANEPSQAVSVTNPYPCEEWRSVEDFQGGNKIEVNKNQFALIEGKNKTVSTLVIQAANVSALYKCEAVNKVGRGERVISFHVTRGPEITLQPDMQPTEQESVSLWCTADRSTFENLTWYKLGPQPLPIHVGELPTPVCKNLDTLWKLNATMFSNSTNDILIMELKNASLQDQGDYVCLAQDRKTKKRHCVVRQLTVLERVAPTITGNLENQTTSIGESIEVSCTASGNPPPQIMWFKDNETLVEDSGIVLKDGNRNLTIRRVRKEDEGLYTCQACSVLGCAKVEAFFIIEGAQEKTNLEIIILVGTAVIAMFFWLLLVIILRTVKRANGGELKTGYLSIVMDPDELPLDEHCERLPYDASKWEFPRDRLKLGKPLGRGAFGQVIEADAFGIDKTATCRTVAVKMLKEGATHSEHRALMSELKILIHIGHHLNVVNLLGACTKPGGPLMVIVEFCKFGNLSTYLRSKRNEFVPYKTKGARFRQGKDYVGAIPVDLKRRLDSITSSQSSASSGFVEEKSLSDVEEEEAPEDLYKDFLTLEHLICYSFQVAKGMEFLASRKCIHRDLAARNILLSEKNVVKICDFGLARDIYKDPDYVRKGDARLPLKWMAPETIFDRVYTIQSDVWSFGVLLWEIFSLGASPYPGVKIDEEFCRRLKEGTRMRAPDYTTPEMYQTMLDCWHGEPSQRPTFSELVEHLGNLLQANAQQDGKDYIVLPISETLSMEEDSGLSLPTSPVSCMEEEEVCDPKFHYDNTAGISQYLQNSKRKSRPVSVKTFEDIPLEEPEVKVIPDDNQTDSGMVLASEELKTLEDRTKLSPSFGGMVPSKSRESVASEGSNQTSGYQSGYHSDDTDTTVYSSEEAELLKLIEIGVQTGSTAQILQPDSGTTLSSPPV
Chain of Mast/stem cell growth factor receptor Kit (Homo sapiens), P10721 [T670I] (P10721 whole entry T670I): as the sequence (P10721 whole entry D816V) above, with T670I, V816D counted along it
Chain of Mast/stem cell growth factor receptor Kit (Homo sapiens) (P10721 whole entry): as the sequence (P10721 whole entry D816V) above, with V816D counted along it
Chain of Mast/stem cell growth factor receptor Kit (Homo sapiens), P10721 [V560G] (P10721 whole entry V560G): as the sequence (P10721 whole entry D816V) above, with V560G, V816D counted along it

Structure (SMILES)	inhibition [1]	inhibition [2]	inhibition [3]	inhibition [4]	inhibition [5]	inhibition [6]	inhibition [7]	inhibition [8]	inhibition [9]	inhibition [10]	inhibition [11]	inhibition [12]	inhibition [13]	inhibition [14]	inhibition [15]	inhibition [16]	inhibition [17]	inhibition [18]	inhibition [19]	inhibition [20]
O=C(Nc1n[nH]c2nnc(-c3cccnc3)cc12)C1CC1	2.49%	1.49%	2.85%	-0.35%	0.3%	-0.15%	0.02%	-0.85%	2.5%	1.26%	2.59%	-1.93%	1.15%	-0.12%	0.35%	2.26%	1.71%	1.03%	3.69%	1.26%
CCn1c(-c2nonc2N)nc2cncc(C(=O)NCCNC)c21	0.3%	0.48%	2.04%	2.49%	0.73%	-3.8%	-2.17%	4.45%	13.5%	6.23%	11.8%	12.8%	3.67%	3.08%	6%	-0.72%	0.98%	2.21%	3.67%	5.21%
O=C(O[C@H]1CN[C@H](C#Cc2cc3ncnc(Nc4ccc5c(ccn5Cc5cc(F)ccc5F)c4)c3s2)C1)N1CCOCC1	2.55%	5.05%	1.68%	1.8%	1.6%	-1.37%	0.4%	3.78%	10.6%	2.29%	2.34%	3.87%	3.82%	3.88%	2.88%	-0.88%	-2.32%	2.27%	4.87%	5.27%
CN1CCN(Cc2ccc(-c3cc4ncnc(Nc5ccc(OCc6cccc(F)c6)c(Cl)c5)c4s3)o2)CC1	2.43% and 2.68%	1.06% and 6.88%	3.27% and 18.5%	0.99% and 0.67%	0.57% and 0.86%	-2.47% and -0.74%	-1.79% and -0.23%	7.34% and 7.83%	24% and 24.2%	3.38% and 6.79%	11.5% and 12.7%	3.79% and 5.98%	5.98% and 4.53%	2.89% and 2.77%	2.77% and 5.27%	-1.59% and -3.38%	2.22% and 1.14%	4.76% and 7.19%	22.2% and 27.2%	3.61% and 4.17%
Cc1cc(O)cc(C)c1/C=C/c1cncc(C(=O)OC(C)(C)C)c1	2.71%	1.99%	7.09%	1.65%	3.69%	0.72%	6.16%	4.17%	6%	38.3%	85.7%	1.84%	-1.16%	4.32%	2.87%	2.94%	18.4%	4.23%	26.8%	2.71%
CCN1CCC(C(=O)Nc2n[nH]c3nnc(-c4cccc(F)c4F)cc23)CC1	0.88%	1.68%	-1.21%	-0.5%	-0.03%	0.12%	1.09%	1.67%	4.26%	1.8%	2.87%	-0.19%	-1.53%	3.1%	-0.26%	0.02%	3.46%	-0.07%	2.23%	-0.09%

Reference: ChEMBL document CHEMBL1961873, “Compounds: GSK PKIS; Assays: Nanosyn kinase panel” (2012)
